Bioassay records (PubChem)
This is a sample that favours compounds with a hit; in the whole collection about 1.9% have one here.
S1P3 antag: S1P3 receptor antagonists, primary screen, cell-based; inhibition, % at 4.98 µM; CHO S1P3 NFAT-BLA reporter, FRET fluorescence, antagonist mode; actives 0.27% (n = 170,000);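 active = inhibition above the plate cutoff, the mean inhibition of test wells on that plate plus 3 SD, cut at about 28% in these data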;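 also: cells challenged with S1P at its EC80 of 0.8 µM; blue over green emission ratio from cleaved BLA substrate after 4 h stimulation; 0% = S1P-stimulated wells and 100% = unstimulated DMSO-only wells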
Target sequence (Q99500 whole entry, looked up): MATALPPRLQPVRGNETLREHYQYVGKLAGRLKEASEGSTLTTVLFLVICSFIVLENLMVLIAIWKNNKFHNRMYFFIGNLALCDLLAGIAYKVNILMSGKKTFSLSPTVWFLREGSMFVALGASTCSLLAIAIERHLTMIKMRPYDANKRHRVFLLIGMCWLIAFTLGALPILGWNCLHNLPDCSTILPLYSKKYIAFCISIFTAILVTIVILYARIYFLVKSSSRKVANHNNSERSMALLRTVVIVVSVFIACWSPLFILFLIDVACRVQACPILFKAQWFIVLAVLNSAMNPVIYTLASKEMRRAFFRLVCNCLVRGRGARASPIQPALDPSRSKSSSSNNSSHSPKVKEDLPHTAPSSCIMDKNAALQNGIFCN
S1P4 antagonist: S1P4 receptor antagonists, primary screen, cell-based. Sphingosine 1-phosphate receptor 4 (Homo sapiens), O95977. S1P4-expressing cells, antagonist mode, reporter read-out. inhibition, % at 4.98 µM. actives 0.26% (n = 220,000). AID 1510, 2009; in the data active = inhibition above about 29%;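 also: 0% = wells stimulated with agonist and 100% = vehicle wells without agonist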
S1P4 ag: S1P4 receptor agonists, primary screen, cell-based | S1P4-expressing cell line, agonist reporter assay | Sphingosine 1-phosphate receptor 4 (Homo sapiens), O95977 | AID 1509, 2009 | activation, % at 4.98 µM | actives 0.35% (n = 220,000); in the data active = activation above about 11%;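 also: 0% = DMSO vehicle and 100% = reference agonist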
EP2 mod: EP2 receptor modulators, cAMP readout, primary screen, cell-based, HTRF cAMP, PGE2 stimulation. Prostaglandin E2 receptor EP2 subtype (Homo sapiens), P43116. EP2-expressing cells, cAMP HTRF FRET, PGE2 co-stimulation. induction, % at 25 µM. actives 0.83% (n = 260,000). AID 940, 2007;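 active = compounds whose cAMP rise, as percent of the full-agonist control response, exceeds 60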;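 also: rat C6 glioma line stably carrying human EP2 under a CMV promoter; the protocol text gives 20 µM as final concentration; 100% = response of wells given 1 µM PGE2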
Target sequence (P43116 whole entry, looked up): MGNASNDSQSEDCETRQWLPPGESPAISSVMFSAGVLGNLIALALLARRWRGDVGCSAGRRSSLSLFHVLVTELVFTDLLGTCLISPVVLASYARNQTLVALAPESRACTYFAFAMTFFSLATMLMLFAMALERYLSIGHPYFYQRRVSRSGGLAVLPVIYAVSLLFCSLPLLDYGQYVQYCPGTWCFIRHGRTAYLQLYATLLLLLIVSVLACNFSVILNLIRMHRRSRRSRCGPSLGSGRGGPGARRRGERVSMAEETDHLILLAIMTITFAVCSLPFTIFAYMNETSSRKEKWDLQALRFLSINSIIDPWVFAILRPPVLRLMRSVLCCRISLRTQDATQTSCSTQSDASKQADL
EP2 antag: human EP2 receptor antagonists, primary screen, TR-FRET cAMP, C6 glioma cells | Prostaglandin E2 receptor EP2 subtype (Homo sapiens), P43116 | C6 glioma cells expressing human EP2; cells stimulated with saturating PGE2 | inhibition, % at 25 µM | actives 0.52% (n = 260,000) | AID 1422, 2008;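 active = percent inhibition above 40 after rounding to a whole number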;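 also: rat C6 glioma host cells with rolipram phosphodiesterase inhibitor present; the protocol text gives 20 µM as final concentration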
Numbers without * were called inactive; . = no result shown; ! = repeats disagree.

SMILES | S1P3 antag | S1P4 antagonist | S1P4 ag | EP2 mod | EP2 antag
O=c1c2ccccc2nc(SCC2CCCCO2)n1-c1ccccc1 (stereo not drawn) | -2.9 | -10.1 | 1.1 | 63.8* | 7.1
O=[As](O)(O)c1ccc(N=Nc2ccc([As](=O)(O)O)cc2)cc1 | . | . | . | -3.7 | 49.6*
CCc1ccccc1NC(=O)CNC1CCCCC1 | -2.5 | 3.6 | -0.8 | 8.1 | 3.2
CN(C)c1ccc(/C=C/c2cc[n+](C)c3ccccc23)cc1 | -13.9 | -11.8 | -0.7 | -86.5 | 56.2*
CCc1cccc2c(CC(=O)N(CCN(C)C)C3CCN(C)CC3)c(C)[nH]c12 | . | . | . | -49.0 | 5.9
Cc1ccc(C2(c3ccc(C)c(O)c3C)CCN(C)CC2)c(C)c1O | . | . | . | -44.7 | 112.4*
CNCCc1ccc(O)c(O)c1 | . | . | . | 70.8* | 13.4
Cc1ccc(S(=O)(=O)N[C@@H](CCCCN)C(=O)CCl)cc1 | . | . | . | 66.5* | 17.1
CC(=O)[O][Hg][c]1ccccc1 | . | . | . | -40.4 | 113.1*
O=C(O)C[SH+]CC(=O)O.O=C(O)C[SH+]CC(=O)O.[Cu] | . | . | . | 17.4 | 44.0*
COc1cccc(CN2CCN(C(=O)Cc3ccccc3F)[C@@H](C)C2)c1 | . | . | . | -29.4 | .
CC1(C)CCC(C)(C)c2c1ccc(O)c2Cc1c(O)ccc2c1C(C)(C)CCC2(C)C | . | . | . | 23.3 | 45.2*
C=Cn1cc(CN(CCc2ccccc2)Cc2cccs2)c(C)n1 | . | . | . | 68.6* | 1.9
Cc1cc(C)n(-c2ccc(NN=C(C#N)C#N)cc2)n1 | 11.3 | 4.5 | 0.0 | -28.0 | 16.3
Cc1ccc(OP(N)(=O)Oc2ccc(C)cc2)cc1 | -16.2 | 6.5 | 3.4 | -38.0 | 4.3
Cc1ccc(S(=O)(=O)NCCC(=O)Nc2ccc(Cl)cc2C(=O)c2ccccc2)cc1 | -6.8 | -21.2 | 1.9 | 46.8 | 2.1
COc1cccc(CN2CCN(C(=O)Cc3cc(OC)ccc3OC)[C@@H](C)C2)c1 | . | . | . | -11.8 | .
OC(CN1CC=C(c2ccc(F)cc2)CC1)c1ccc2c(c1)OCCO2 (stereo not drawn) | . | . | . | -85.2 | 9.5
O=C(Nc1ccc([As](=O)(O)O)cc1)Nc1cccc(Cl)c1Cl | . | . | . | 1.8 | 57.6*
COc1ccccc1CN(CCN(C)C)C(=O)Cc1nc2ccc(C)cc2[nH]1 | . | . | . | -31.4 | 5.3
COC(=O)C1=C(C)OC(N)=C(C#N)C12C(=O)Nc1ccc(F)cc12 (stereo not drawn) | . | . | . | -8.8 | 9.1
CCn1nc(CC(=O)N(CCN(C)C)Cc2ccccc2F)c2ccccc2c1=O | . | . | . | -16.1 | 6.3
O.O.[NH-]C1(C(=O)O)CCCC1.[NH-]C1(C(=O)O)CCCC1.[Ni+2] | . | . | . | 26.4 | 47.4*
C[CH2][Hg][S]c1ccccc1C(=O)O | . | . | . | -37.8 | 114.8*
Fc1cc(F)c2c(c1)C1C=CCC1C(c1cccnc1)N2 (stereo not drawn) | . | . | . | 13.5 | 7.4
SMILES | S1P3 antag | S1P4 antagonist | S1P4 ag | EP2 mod | EP2 antag
Clc1cc(I)cc(Cl)c1NC1=NCCN1 | . | . | . | 6.8 | 17.0
CCOC(=O)c1ccc2[nH]c(-c3ccc(S(=O)(=O)F)cc3)cc(=O)c2c1 | -8.0 | 0.8 | -0.3 | -13.0 | 50.6*!
CC[C@@]1(O)C(=O)OCc2c1cc1n(c2=O)Cc2cc3c(NC(=O)CN)cccc3nc2-1 | -2.0 | -5.2 | 0.3 | 2.4 | 5.3
CN(C)c1ccc(/C=C/C=C/c2sc3ccccc3[n+]2C)cc1 | 9.5 | -20.1 | -0.8 | -77.1 | 46.0*
COc1ccc(CC(=O)N2CCN(Cc3ccco3)C[C@@H]2C)cc1OC | . | . | . | 0.6 | .
c1cc2c(c(NC3=NCCN3)c1)CCCC2 | . | . | . | -12.4 | 43.3*
C#CCOc1ccc(CN2C3CCC2CC(O)(c2nccn2C)C3)cc1 (stereo not drawn) | . | . | . | -20.7 | 9.7
C1=CC2CCC(C1)N2CCN1C2C=CCC1CC2 | . | . | . | -0.4 | 5.8
CC[n+]1c(/C=C/N(C)c2ccccc2)sc2ccc(Cl)cc21 | . | -17.7 | 0.5 | -27.2 | 5.0
CC(C)c1ccc(N2C(=O)NC(=O)/C(=C\C=C\c3ccco3)C2=O)cc1 | 5.0 | 14.0 | 1.2 | -75.5 | 100.2*
CCC1=C(C[C@H]2NCCc3cc(OC)c(OC)cc32)C[C@H]2c3ccccc3CCN2C1 | . | . | . | 20.6 | 52.2*
COc1ccc(CN2CCN(C(=O)COc3ccc(OC)cc3)CC2)cc1 | . | . | . | -34.0 | 5.4
CCn1cc(CN2C3CCC2CC(O)(c2ccccc2F)C3)cn1 (stereo not drawn) | . | . | . | -4.0 | 3.6
O=C1NC(=O)N(c2ccccc2)C(=O)/C1=C/c1ccc(Sc2ccccc2)o1 | . | -13.6 | -0.2 | -2.5 | 41.5*
CC(C)OP(=O)(OC(C)C)C(O)c1ccccc1F (stereo not drawn) | -0.8 | -18.1 | 3.0 | 2.4 | 49.7*
Cc1csc(NC(=O)CN2C3CCC2CC(O)(c2nccn2C)C3)n1 (stereo not drawn) | . | . | . | -9.9 | .
O=C(O)CN1CCN(CC(=O)O)CC(=O)[O][Hg][O]C(=O)C1 | . | . | . | -25.4 | 103.4*
Clc1ccc(Cl)c2c1NC(c1cccnc1)C1CC=CC21 (stereo not drawn) | . | . | . | 86.7* | 7.4
COc1ccccc1CN(CCN(C)C)C(=O)Cc1ccc2c(c1)OCCO2 | . | . | . | -2.2 | 4.5
COc1nc(C)c(CC(=O)N(CCN(C)C)C2CCN(C)CC2)c(OC)n1 | . | . | . | 2.8 | 2.6
Cn1ccnc1C1(O)CC2CCC(C1)N2CC(=O)N1CCCc2ccccc21 (stereo not drawn) | . | . | . | -7.1 | .
CC(C)(C)c1nc(N2CCOCC2)c2nnn(Cc3ccccc3Cl)c2n1 | . | . | . | 51.5 | 5.0
Cc1ccc(C2=CCN(CC(=O)Nc3ncc(C)s3)CC2)o1 | . | . | . | -108.6 | 8.4
CCc1ccc(CN2CCNCC2)cc1 | . | . | . | 9.6 | 7.5
Cc1ccc2scc(CC(=O)N(CCN(C)C)C3CCN(C)CC3)c2c1 | . | . | . | -53.5 | 9.9
SMILES | S1P3 antag | S1P4 antagonist | S1P4 ag | EP2 mod | EP2 antag
Nc1nc(N)c(N=Nc2ccc([As](=O)(O)O)cc2)c(=O)[nH]1 | . | . | . | 23.4 | 42.2*
O=C(O)C[C@H]1OCC=C2CN3CC[C@]45C6=CC(=O)C(=O)C([N+](=O)[O-])=C6N[C@H]4[C@H]1[C@H]2C[C@H]35 | . | . | . | -8.8 | 41.4*
CCOC(=O)C(C)Oc1cc(C)cc2oc(=O)c3c(c12)CCCC3 (stereo not drawn) | . | -11.7 | -1.1 | 57.4 | 2.5
Clc1cccc(C2NCc3ccccc3-n3cccc32)c1 (stereo not drawn) | 2.7 | -2.5 | 1.7 | 69.3* | 4.5
CCCCCCOC(=O)c1ccccc1N | -8.2 | -5.9 | -1.6 | 63.9* | 7.8
CCCCn1c(N)c(C(=O)NCc2cccs2)c2nc3ccccc3nc21 | . | -11.5 | 1.7 | 61.6* | 2.4
